An excerpt weighted towards active compounds, which were near 1.5% of everything screened.
IL2 activator = activators of IL-2; 360,000 compounds, 0.065% hits; activation, % (series mostly up to about 46 µM); IL-2 activation reporter assay, cell-based qHTS; stimulated with anti-CD3/CD4/CD28 beads; in transgenic mouse T cells; in the data active = activation above about 50%; inconclusive = mostly about 30% to 49%; also: 0% is about no effect
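Unstimulated transgenic mouse T cells preincubated 60 min with compound, then stimulated with anti-CD3/anti-CD4-coated beads plus anti-CD28 for 18 h at 37 degrees C. IL-2 response read as EGFP and DsRed fluorescence by plate cytometry.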
uPA surface inh = cell surface uPA generation inhibition; cell surface uPA generation assay, qHTS; Potency, µM (doses to about 38.3 µM), for the others: at the highest dose activity change, negative = inhibition, hits mostly inhibitors; 330,000 compounds, 0.31% hits; AID 540303; active = well fitted inhibition curve with a large enough effect; inconclusive = small, poorly fitted or top-dose-only effect; inactive = no such curve, though single readings can be large or run the other way; tested in mouse RAW 264.7 cells; also: potency is read from the fitted curve at half-maximal effect; % is scaled to controls: 0 for no effect and ±100 for the full control effect; nearly all actives have a fitted effect of over 55% in size
Integrin act MD = integrin-mediated muscular dystrophy alleviation activation. 350,000 compounds, 0.064% hits. alpha7betagal myoblasts, beta-gal FDG fluorescence, 48 h. Potency, µM (series often up to 38.3 µM), for inactives: at the highest dose activation, hits mostly activators;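 also: potency is read from the fitted curve at half-maximal effect; 100% = response of the positive control SU9516; nearly all actives have a fitted effect of over 60% in size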
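alpha7betagal+/- myoblasts (passage 13, 250/well) treated 48 h at 37C with compounds at 1:260 dilution of DMSO stock. Lysed, then beta-galactosidase activity read as FDG fluorescence (ex 480/em 540) after 30 min, with pre-read for autofluorescence.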
Nrf2 activator = Nrf2 pathway activation; AREc32 ARE-luciferase reporter (MCF7-derived line), luminescence, 24 h; Potency, µM (top dose mostly 46.1 µM), inactives show top-dose activation, usual class: activators; 410,000 compounds, 0.31% hits; also: potency is read from the fitted curve at half-maximal effect; % of control where 0% means no effect; nearly all actives have a fitted effect of over 65% in size
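Steps: seed AREc32_Fluc cells (1000/well, 5% FBS OPTI-MEM); incubate overnight at 37 deg C; add 23 nL compound; incubate 24 hr; add Steady-Glo; hold 30 min RT; read luminescence.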
12-LOX inh = blocks human arachidonate 12S-lipoxygenase | P18054 | purified 12hLO, xylenol orange hydroperoxide absorbance | Potency, µM (highest dose often 108 µM), inactives show at the top dose activity change, negative = inhibition, most hits filed as inhibitors | 580,000 compounds, 1.1% hits | AID 1671190; also: potency is read from the fitted curve at half-maximal effect; % is scaled to controls: 0 for no effect and ±100 for the full control effect
Target sequence (P18054 whole entry, looked up): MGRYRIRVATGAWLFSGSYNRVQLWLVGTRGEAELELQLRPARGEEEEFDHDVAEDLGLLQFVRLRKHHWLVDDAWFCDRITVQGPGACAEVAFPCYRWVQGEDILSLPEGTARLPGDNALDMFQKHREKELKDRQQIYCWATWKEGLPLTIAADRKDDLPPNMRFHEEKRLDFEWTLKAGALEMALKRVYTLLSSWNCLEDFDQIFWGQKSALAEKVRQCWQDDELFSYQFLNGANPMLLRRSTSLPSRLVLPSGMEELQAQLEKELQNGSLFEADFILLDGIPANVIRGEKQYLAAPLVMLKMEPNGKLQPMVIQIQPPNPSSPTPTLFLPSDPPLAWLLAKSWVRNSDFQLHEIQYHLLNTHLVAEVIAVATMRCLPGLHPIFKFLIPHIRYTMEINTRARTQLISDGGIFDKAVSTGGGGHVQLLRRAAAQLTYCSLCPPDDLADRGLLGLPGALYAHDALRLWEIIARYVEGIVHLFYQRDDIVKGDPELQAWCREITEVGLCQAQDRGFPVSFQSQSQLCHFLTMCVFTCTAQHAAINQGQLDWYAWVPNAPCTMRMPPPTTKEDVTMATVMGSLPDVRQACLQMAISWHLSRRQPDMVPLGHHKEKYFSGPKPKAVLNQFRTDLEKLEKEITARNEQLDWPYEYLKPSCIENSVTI
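Hydroperoxide product was detected by ferrous iron/xylenol orange as the 573 to 405 nm absorbance ratio. Arachidonic acid at 40 uM (final) was turned over for 30 min at room temperature by 150 nM human 12hLO, pH 7.0 Hepes buffer, after 15 min compound preincubation.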
An asterisk follows results filed as active; ! = not active in a repeat; [ ] = another dose, or the depositor's remark. Unless noted, calls follow the shape of the dose curve; as a rule, active = well fitted curve in the direction sought with a large enough effect; inconclusive = small, poorly fitted or top-dose-only effect, or another doubt; inactive = no such curve, though single readings can be large; an effect the other way counts as inactive or inconclusive.

CCOC(=O)CSc1nnc(NC(=O)CN2CCCCC2)s1 was read as IL2 activator -0.5, uPA surface inh 0.8%, Integrin act MD 0.0%, Nrf2 activator -0.6% and 12-LOX inh 6.31µM*.
Screening CC(C)(C)c1cc(N)c(O)c(Cl)c1 returned 12-LOX inh 17.8µM*.
NS(=O)(=O)c1cccc(NC(=S)NC(=O)C23CC4CC(CC(C4)C2)C3)c1 was read as IL2 activator 0.8, uPA surface inh -1.0%, Integrin act MD -12.8%, Nrf2 activator 2.7% and 12-LOX inh 31.6µM*.
`COc1ccc(C(=O)CSc2nnc(C(NC(=O)c3ccc(OC)cc3)C(C)C)n2C)cc1` (configuration not stated) gave 12-LOX inh -4.2%.
For CSc1ccc(/C=N/Nc2cccc(Cl)c2)cc1 the results were 12-LOX inh 1.41µM*.
Screening O=C1CN(S(=O)(=O)c2c(Cl)cccc2Cl)CCN1 returned 12-LOX inh -24.8%.
`O=C(CSc1nnc(SCc2ccccc2)s1)N/N=C/C=C\c1ccco1` gave IL2 activator 1.4, uPA surface inh -14.7%, Integrin act MD -18.2%, Nrf2 activator 22.5% and 12-LOX inh 17.8µM*.
CCn1c(=O)c2sccc2n(CC(=O)NCc2ccc(F)cc2Cl)c1=O was read as 12-LOX inh 1.6%.
C#Cc1ccc([C@@H]2C=C(C(=O)NCc3ccccc3)O[C@H](OCc3ccc(CO)cc3)C2)cc1 was read as IL2 activator -0.5, uPA surface inh 2.8%, Integrin act MD 5.1%, Nrf2 activator 9.3% and 12-LOX inh -9.1%.
Screening O=C(c1ccc2c3n(nc2c1)-c1ccc(Cl)cc1CO3)N1CCOCC1 returned IL2 activator 2.6, uPA surface inh -26.1%, Integrin act MD inconclusive, Nrf2 activator 3.9% and 12-LOX inh -3.7%.
Cc1ccc(C(=O)NCCn2cccc2-c2nc(-c3ccc4c(c3)OCO4)no2)cc1 was read as 12-LOX inh 44.9%.
COc1ccc(-c2cc(N3CCCN(C(=O)c4ccsc4)CC3)n[nH]2)cc1 was read as 12-LOX inh 45.6%.
`CCCCCCCC/C=C\CCCCCCCC(=O)NCCc1ccc(O)c(O)c1` gave IL2 activator -0.4, uPA surface inh 3.16µM*, Nrf2 activator -0.8% and 12-LOX inh 5.62µM*!.
Screening O=C1CC(c2ccccc2)N(C(=O)CNC(=O)CN2CCCC2=O)CCCCCN1 (configuration not stated) returned 12-LOX inh 35.7%.
For c1ccc2c(NC34CC5CC(CC(C5)C3)C4)nc(N3CCCC3)nc2c1 the results were 12-LOX inh 59.4%.
Screening COc1ccc(Br)cc1C1Nc2cccc3cccc(c23)N1 returned IL2 activator -1.3, uPA surface inh 8.9%, Integrin act MD -11.6%, Nrf2 activator 12.6µM* and 12-LOX inh -5.5%.
`CC1=NOC2(CCN(Cc3ccccn3)CC2)C1` gave 12-LOX inh 90.8%[176 µM].
O=C(/C=C/c1cccc(F)c1)Nc1nccs1 was read as IL2 activator 0.6, uPA surface inh -0.7%, Integrin act MD 14.3%, Nrf2 activator 10µM* and 12-LOX inh -13.7%.
Cn1ccnc1C(NC(=O)Cc1n[nH]c(=O)c2ccccc12)c1cccc(F)c1 (configuration not stated) was read as 12-LOX inh 16.1%.
O=C(Nc1cccc(Cl)c1)c1ccncc1 was read as IL2 activator -1.6, uPA surface inh 0.2%, Integrin act MD -1.2%, Nrf2 activator -0.7% and 12-LOX inh -14.2%.
CCN(CC)CCCCNc1ncc2cc(-c3cc(OC)cc(OC)c3)c(NC(=O)NC(C)(C)C)nc2n1 was read as IL2 activator -0.4, uPA surface inh 7.08µM*, Nrf2 activator -0.8% and 12-LOX inh inconclusive.
CCOc1ccc2c(=O)c(-c3ccccc3OC)c(C)oc2c1 was read as 12-LOX inh 13.3%.
`Cc1ccc(-c2nnc([C@H]3CCN(C(=O)C4CC4)C3)o2)cc1` gave 12-LOX inh -0.5%[176 µM].
For N#CC1=C(N)Oc2c(ccc3ccccc23)C1c1ccsc1 (configuration not stated) the results were IL2 activator 0.3, uPA surface inh -11.6%, Integrin act MD -32.3%, Nrf2 activator 8.91µM* and 12-LOX inh -25.1%.
For CC/C(=N/Nc1cccc(C)c1)c1cnnc(SC)n1 the results were IL2 activator 189.6*, uPA surface inh 3.0%, Integrin act MD 19.9%, Nrf2 activator 6.9% and 12-LOX inh 7.94µM*.
`Cc1cc(Cl)cc2sc(=S)[nH]c12` gave IL2 activator -0.1, uPA surface inh -1.2%, Integrin act MD -10.8%, Nrf2 activator 3.3% and 12-LOX inh 11.2µM*.
`O=Cc1c[nH]c2ccc(Br)cc12` gave 12-LOX inh -17.7%.
For COc1ccc(/C=N/NC(=O)CCn2cnc(-c3ccccc3)c2-c2ccccc2)cc1 the results were IL2 activator -1.9, uPA surface inh 1.12µM*, Integrin act MD -0.2%, Nrf2 activator -0.1% and 12-LOX inh 2.8%.
Screening COc1ccc(CN2CCN(C(C)=O)CC2)cc1OC1CCN(C(=O)c2ccc3ccccc3n2)CC1 returned 12-LOX inh 28.2µM*.
Screening CCCc1noc(-c2ccn3c(CNC(=O)Cc4cccc(OC)c4)nnc3c2)n1 returned 12-LOX inh 44.7µM*.
Screening COc1ccc(-c2cnc3c(NC=O)cc(-c4ccoc4)cn23)cc1OC returned IL2 activator -0.7, Nrf2 activator 9.3% and 12-LOX inh 5.01µM*.
For Oc1ccc(Cl)cc1CNc1cnc2ccccc2c1 the results were IL2 activator -0.8, uPA surface inh -5.7%, Integrin act MD 0.0%, Nrf2 activator 16.2% and 12-LOX inh 39.8µM*.

High-throughput results: PubChem BioAssay, National Center for Advancing Translational Sciences (NCATS)
